# Source: PubChem BioAssay (EPA / NIEHS)
# Values joined by “and” are separate entries in the source; they are usually repeats but may differ in a detail not shown here. Equal values may be shown once. Records with an inconclusive call do not appear. Some structures have more than one record in an assay (separate samples or runs), and their calls can disagree. Active and inactive are the calls of the source. How the source made its calls: active means hit-call score of the fitted dose curve at least 0.9, where 1 is the maximum; inconclusive means response in the unintended direction; inactive means score below 0.9. Peptide text beside a SMILES is read from it.
# What was measured:
# [1] = TOX21_p53_BLA_p2_viability: Viability Assessment in the Tox21 HCT-116 p53 Agonism Beta-lactamase Assay, Phase 2 (AID 2283591);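 further: compound exposure lasted 16 h at 37 °C; actives lower the ATP signal meaning cytotoxicity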
# Procedure, shortened: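 HCT116 p53-bla cells, 4000/well, dosed after 5 h plating (217-fold dilution of DMSO stocks) and incubated 16 h at 37C. Viability taken as cellular ATP by CellTiter-Glo luminescence after 30 min RT; signal loss marks cytotoxicity.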
# [2] = TOX21_p53_BLA_p3_viability: Viability Assessment in the Tox21 HCT-116 p53 Agonism Beta-lactamase Assay, Phase 3 (AID 2283593);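 further: cells exposed to compound for 16 h before reading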
# Procedure, shortened: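 HCT116 cells, 4000/well, dosed 5 h after plating by pin transfer (217-fold dilution from DMSO stock) and incubated 16 h at 37C, 5% CO2. Viability read as ATP luminescence with CellTiter-Glo after 30 min at room temperature.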
# [3] = biological target: Cellular tumor antigen p53 (Homo sapiens) (UniProt P04637); experiment: TOX21_p53_BLA_p2_ratio: Tox21 HCT-116 p53 Agonism Beta-lactamase Assay, Ratio, Phase 2 (AID 2283592)
# Chain of Cellular tumor antigen p53 (Homo sapiens) (P04637 whole entry, looked up): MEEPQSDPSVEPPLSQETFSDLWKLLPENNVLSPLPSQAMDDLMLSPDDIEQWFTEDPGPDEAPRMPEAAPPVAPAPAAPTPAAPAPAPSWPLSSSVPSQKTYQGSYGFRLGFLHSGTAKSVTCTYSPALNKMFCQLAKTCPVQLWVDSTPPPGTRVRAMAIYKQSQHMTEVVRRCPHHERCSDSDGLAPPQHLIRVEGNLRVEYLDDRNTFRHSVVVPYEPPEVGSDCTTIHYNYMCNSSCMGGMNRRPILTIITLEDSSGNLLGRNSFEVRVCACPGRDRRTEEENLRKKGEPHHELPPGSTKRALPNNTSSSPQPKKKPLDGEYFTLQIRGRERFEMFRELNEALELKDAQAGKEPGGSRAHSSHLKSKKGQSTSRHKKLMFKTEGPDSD
# Procedure, shortened: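 HCT116 p53-bla; 4000 cells/well; 5 h pre-incubation; cpd in DMSO, 217-fold dilution; 16 h 37C/5% CO2; CCF4-AM 2 h RT; Ex 405, Em 460/530 ratio; DMSO = baseline; positive fitting direction.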
# [4] = ATG_XTT_Cytotoxicity: Cytotoxicity Assessment in the Attagene TRANS-FACTORIAL HepG2 Assay (AID 2283584);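 on AC50: cells exposed to compound for 24 h before reading; active means loss of viability signal versus DMSO baseline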
# Procedure, shortened: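 Cells: human HepG2, transiently transfected with MRTU reporter constructs. Exposure 24 h. Readout: XTT, cell number. Baseline/neg ctrl DMSO; loss-of-signal scored.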
smiles,measurement,setting,value
Nc1ccc(C(=O)O)cc1,outcome,[1],inactive
C1CNCCN1,outcome,[1],inactive
same,outcome,[2],inactive
Oc1ccc(-c2ccccc2)c(Cl)c1,outcome,[1],inactive
same,outcome,[3],inactive
CCCCCCCOC(=O)c1ccc(O)cc1,outcome,[4],inactive
same,AC50,[1],44.8 µM (active)
same,outcome,[1],inactive
same,AC50,[3],58.9 µM (active) and 86.4 µM (active)
same,AC50,[2],44.2 µM (active)
same,outcome,[2],inactive
CCCCCCCCCCCCCC(=O)OC(C)C,outcome,[4],inactive
same,outcome,[1],inactive
same,outcome,[3],inactive
O=S(=O)(O)c1ccc(Nc2nc(Nc3ccc(C=Cc4ccc(Nc5nc(Nc6ccc(S(=O)(=O)O)cc6)nc(N(CCO)CCO)n5)cc4S(=O)(=O)O)c(S(=O)(=O)O)c3)nc(N(CCO)CCO)n2)cc1,outcome,[4],inactive
same,outcome,[1],inactive
same,outcome,[3],inactive
CCCCC/C=C\C/C=C\CCCCCCCC(=O)O,outcome,[4],inactive
same,AC50,[1],41.5 µM (active)
same,outcome,[1],inactive
same,AC50,[3],72.9 µM (active)
same,outcome,[3],inactive
CC(C)(CO)COC(=O)C(C)(C)CO,outcome,[4],inactive
same,outcome,[1],inactive
same,outcome,[3],inactive
Nc1ccnc(=O)[nH]1,outcome,[4],inactive
same,outcome,[1],inactive
same,outcome,[3],inactive
NC(=O)Nc1ccccc1,outcome,[4],inactive
same,outcome,[1],inactive
CC(C)(C)NC(=O)[C@H]1CC[C@H]2[C@@H]3CC[C@H]4NC(=O)C=C[C@]4(C)[C@H]3CC[C@]12C,outcome,[4],inactive
same,outcome,[1],inactive
same,outcome,[3],inactive
CCCCC(CC)COC(=O)/C=C/c1ccc(OC)cc1 (stereo not drawn),outcome,[4],inactive
same,outcome,[1],inactive
O=C1CCCCCCCCCCC1,outcome,[4],inactive
same,outcome,[1],inactive
same,outcome,[3],inactive
C=CC(C)(CCC=C(C)C)OC(=O)C=Cc1ccccc1 (stereo not drawn),outcome,[4],inactive
same,outcome,[1],inactive
CCCC/C=C/C=C\C=O,outcome,[4],inactive
same,outcome,[1],inactive
same,outcome,[3],inactive
CC(=O)OCCc1ccccc1,outcome,[4],inactive
same,outcome,[1],inactive
CCCCCCCCCCCCC,outcome,[4],inactive
same,outcome,[1],inactive
COc1ccc(C(=O)/C(Br)=C\C(=O)O)cc1,outcome,[4],inactive
same,AC50,[1],86.2 µM (active)
same,outcome,[1],inactive
same,AC50,[3],24.8 µM (active) and 24.2 µM (active)
O=C(Nc1ccccc1)c1cc(Cl)ccc1O,outcome,[4],inactive
same,AC50,[1],12.9 µM (active)
same,AC50,[3],3.55 µM (active)
CC1=C(O)C(=O)C(C)O1 (stereo not drawn),outcome,[4],inactive
same,outcome,[1],inactive
same,outcome,[3],inactive
CCc1occc(=O)c1O,outcome,[4],inactive
same,outcome,[1],inactive
c1ccc(Nc2cccc3ccccc23)cc1,outcome,[4],inactive
same,AC50,[1],71.1 µM (active)
same,outcome,[1],inactive
same,AC50,[3],77.1 µM (active) and 81.1 µM (active)
same,outcome,[2],inactive
O=C(Oc1ccccc1)c1ccccc1C(=O)Oc1ccccc1,outcome,[4],inactive
same,outcome,[1],inactive
same,outcome,[3],inactive
CCCCCCCCCCCCc1ccc(O)cc1,AC50,[4],50.4 µM (active)
same,outcome,[4],inactive
same,AC50,[3],65.5 µM (active)
CCOC(=O)c1ccc(C)cc1,outcome,[4],inactive
same,outcome,[1],inactive
C=C(C)C(=O)OCC(O)COc1ccc(C(C)(C)c2ccc(OCC(O)COC(=O)C(=C)C)cc2)cc1 (stereo not drawn),outcome,[4],inactive
same,AC50,[1],69.2 µM (active)
same,outcome,[3],inactive
CCCCOC(=O)C(C)CC (stereo not drawn),outcome,[4],inactive
same,outcome,[1],inactive
same,outcome,[3],inactive
CC(CC=O)CC(C)(C)C (stereo not drawn),outcome,[4],inactive
same,outcome,[1],inactive
Oc1ccccc1Cc1ccccc1O,outcome,[4],inactive
same,outcome,[1],inactive
same,outcome,[3],inactive
CC(=O)CCC=C(C)C,outcome,[4],inactive
same,outcome,[1],inactive
same,outcome,[3],inactive
COC(C=C(C)CCC=C(C)C)OC,outcome,[4],inactive
same,outcome,[1],inactive
same,outcome,[3],inactive
CC(C)[N+](C)(CCOC(=O)C1c2ccccc2Oc2ccccc21)C(C)C,outcome,[4],inactive
same,outcome,[1],inactive
same,outcome,[3],inactive
N#Cc1ccc(C2CCCc3cncn32)cc1 (stereo not drawn),outcome,[4],inactive
same,outcome,[1],inactive
same,outcome,[3],inactive
CCCCOCC(C)O (stereo not drawn),outcome,[4],inactive
same,outcome,[1],inactive
same,outcome,[3],inactive
O=C(O)/C=C/c1ccccc1,outcome,[4],inactive
same,outcome,[1],inactive
same,outcome,[3],inactive
CC(C)C(=O)OCCOc1ccccc1,outcome,[4],inactive
same,outcome,[1],inactive
same,outcome,[3],inactive
CC1(C)[C@@H]2CC[C@@]1(C)C(=O)C2,outcome,[4],inactive
same,outcome,[1],inactive
same,outcome,[3],inactive
CCCCOCCOC(=O)COc1ccc(Cl)cc1Cl,outcome,[4],inactive
same,outcome,[1],inactive
same,outcome,[3],inactive
Oc1c(Cl)cc(Cl)c(Cl)c1Cl,outcome,[4],inactive
same,outcome,[1],inactive
same,AC50,[3],34.4 µM (active) and 22.5 µM (active)
O=C(Cl)c1ccc(C(=O)Cl)cc1,outcome,[4],inactive
same,outcome,[1],inactive
same,outcome,[3],inactive
CC(=O)OC(C)c1ccccc1 (stereo not drawn),outcome,[4],inactive
same,outcome,[1],inactive
same,outcome,[3],inactive
COc1ccc(-c2coc3cc(O)cc(O)c3c2=O)cc1,outcome,[4],inactive
same,AC50,[1],68.5 µM (active)
same,outcome,[1],inactive
same,AC50,[3],71.6 µM (active) and 72 µM (active)
C=CCCCCCCCCO,outcome,[4],inactive
same,outcome,[1],inactive
same,outcome,[3],inactive
COC(=O)[C@H](Cc1ccccc1)NC(=O)[C@@H](N)CC(=O)O (H-Asp-Phe-OMe),outcome,[4],inactive
same,outcome,[1],inactive
same,outcome,[3],inactive
same,outcome,[2],inactive
COCC(=O)O,outcome,[4],inactive
same,outcome,[1],inactive
same,outcome,[3],inactive
CC1C(C)(C)C2=C(C(=O)CCC2)C1(C)C (stereo not drawn),outcome,[4],inactive
same,outcome,[1],inactive
same,outcome,[3],inactive
same,outcome,[2],inactive
CCOC(=O)/C=C\C(=O)OCC,outcome,[4],inactive
same,outcome,[1],inactive
same,outcome,[3],inactive
same,outcome,[2],inactive
CCCCCCCCCC(C)=O,outcome,[4],inactive
same,outcome,[1],inactive
same,outcome,[3],inactive
Fc1ccc(Br)cc1,outcome,[4],inactive
same,outcome,[1],inactive
same,outcome,[3],inactive
CC(C)OC(=O)c1ccccc1,outcome,[4],inactive
same,outcome,[1],inactive
same,outcome,[3],inactive
same,outcome,[2],inactive
C=C(C)OC(C)=O,outcome,[4],inactive
same,outcome,[1],inactive
same,outcome,[3],inactive
same,outcome,[2],inactive
CC(C)(c1ccccc1)c1ccc(Nc2ccc(C(C)(C)c3ccccc3)cc2)cc1,outcome,[4],inactive
same,outcome,[1],inactive
same,outcome,[3],inactive
same,outcome,[2],inactive
CC(C)c1cccc(C(C)C)c1N,outcome,[4],inactive
same,outcome,[1],inactive
same,outcome,[3],inactive
same,outcome,[2],inactive
